Test results as given in PubChem BioAssay (NCI).
This is part of a sample that, as a whole, favours compounds with a hit. Of some 83,000 tested, about 20% had one in any assay.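 Each cell line was grown in a 96-well plate and treated with one concentration of compound for 48 hours. Values below 10 were considered active.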 Values without a mark were called inactive. Calls of active or inactive are those of the source.

The compounds below were run on SNB-75 CNS (assay: NCI-60 one-dose screen, 48 h (100 = growth as untreated, 0 = no growth, -100 = all killed)). Details: 10 µM unless noted.

SMILES	growth
CNCc1cccc2c1OCCOCCOCCN(CCN1CCOCC1)S(=O)(=O)c1ccc(cc1)-c1cnc(N)c(n1)C(=O)N2	16.7%
Cc1cnc(-c2ccc(-c3ccc(NC(=O)Nc4c(F)cc(F)cc4F)cc3F)c3c2C(=O)NC3)[nH]1	17.3%
Cc1cc(C)c(NC(=O)c2sc3nc4c(cc3c2N)CCCCCC4)c(C)c1	57.6%
O=C1NN(c2ccccc2)C(c2ccc3c(c2)OCO3)N2CCC[C@@H]12 (some centres not stated)	93.6%
C=C1C(=O)O[C@H]2[C@H]1CC/C(COC(=O)CCCCCCCCC(=O)OC/C1=C/CC[C@@]3(C)O[C@H]3[C@H]3OC(=O)C(=C)[C@@H]3CC1)=C\CC[C@@]1(C)O[C@@H]21	58.4%
COc1ccc(C2N(c3cc(OC)c(OC)c(OC)c3)C(=O)C2(F)F)cc1F (configuration not stated)	64.7%
C=C1C(=O)O[C@H]2[C@H]1CC/C(COC(=O)CCCCCCC(=O)OC/C1=C/CC[C@@]3(C)O[C@H]3[C@H]3OC(=O)C(=C)[C@@H]3CC1)=C\CC[C@@]1(C)O[C@@H]21	63.1%
O=c1nc(-c2ccccc2)c2cc(-c3ccc(N4CCCC4)nc3)ccc2[nH]1	66.1%
O=C(Nc1nc(-c2ccccc2)cs1)c1cc(-c2ccc(Br)cc2)nc2ccccc12	85.1%
COc1ccc2nc3c(n2c1)C(=O)C(=O)c1ccccc1-3	-54.4% (active)
C=C1C(=O)O[C@H]2[C@H]1CCC(/C=N/c1ncc(Br)cc1N)=C\CC[C@@]1(C)O[C@@H]21	85.3%
COC(=O)c1ccc(NC(=O)CSc2nc(-c3ccc(F)cc3)nc3ccccc23)cc1	79.4%
COc1ccc(C2C(c3ccccc3)C(=O)N2c2cc(OC)c(OC)c(OC)c2)cc1I (configuration not stated)	57.5%
O=[N+]([O-])c1cccc(CN(Cc2cccc([N+](=O)[O-])c2O)c2ccccc2)c1O	86.1%
Nc1c(C(=O)Nc2ccccn2)sc2nc3c(cc12)CCCCCC3	-1.5% (active)
C[C@]12CC[C@@H]3c4ccc(O)cc4CC[C@H]3[C@@H]1C[C@H](O)C2	84.2%
COCCOCCOCc1n(Cc2ccc3ccccc3c2)c2ccccc2[n+]1Cc1ccc2ccccc2c1	-4.1% (active)
COc1ccc(C(=O)c2cc(F)c(F)c(OC)c2F)cc1OC(=O)CCl	42.9%
Nc1cccc(C(=O)Nc2ccc3c(O)c(N=Nc4ccc(N=Nc5ccc(S(=O)(=O)O)cc5)cc4)c(S(=O)(=O)O)cc3c2)c1	87.9%

SMILES	growth
O=C(Nc1ccccc1)NS(=O)(=O)c1c[nH]c(=S)[nH]c1=O	89.2%
CC(C)CSc1nc(Nc2ccccc2)c(C#N)c(-c2ccc(F)cc2)n1	-16.2% (active)
CC(C)(C#N)c1cc(F)cc(C(=O)Nc2cc(Nc3ncccc3-c3ncnc4nc[nH]c34)ccc2F)c1	78.7%
COc1c(O)cc2oc3cc(O[C@@H]4OC(C)[C@@H](O)[C@H](O)C4O)c(CC=C(C)C)c(O)c3c(=O)c2c1CC=C(C)C (some centres not stated)	88.9%
O=C(CCCC(=O)Nc1ccc(-n2nnc3cc(Cl)c(Cl)cc32)cc1)Nc1ccc(-n2nnc3cc(Cl)c(Cl)cc32)cc1	30.4%
Cn1cc(-c2ccc3c(c2)ncn3-c2ccc(CC(=O)Nc3cc(C(C)(C)C)on3)cc2)cn1	-20.6% (active)
CCC1S/C(=N\N=C(/C)c2ccc[nH]2)N(c2ccccc2)C1=O (configuration not stated)	105%
CC(=O)ON1CCCC(P(=O)(OCOC(=O)C(C)(C)C)OCOC(=O)C(C)(C)C)C1=O (configuration not stated)	25.4%
Cc1cccc(C)c1Nc1nnc(-c2ccc(F)cc2)o1	80.2%
COc1ccc(C2=NN(c3ccc(S(N)(=O)=O)cc3)C(c3ccc(Cl)cc3)C2)c(O)c1 (configuration not stated)	70.1%
CC(=O)Nc1nc2c(c(N)c1C#N)C(c1cccc(Cl)c1)C1=C(CCCC1=O)N2c1sc2c(c1C#N)CCCC2 (configuration not stated)	81%
C#Cc1ccccc1NC(=O)c1sc2nc3c(cc2c1N)CCCCCC3	39.2%
C=C(C)[C@@H]1CC[C@]2(C(=O)N3CCN(C)CC3)CC[C@]3(C)[C@H](CC[C@@H]4[C@@]5(C)C/C(=C/c6ccco6)C(=O)C(C)(C)[C@@H]5CC[C@]43C)[C@@H]12	68%
CCCCC(=O)Nc1c(C(=O)Nc2ccccc2)sc2nc3c(cc12)C(OC(=O)CCCC)CCC3 (configuration not stated)	89.3%
C#CC[C@@H]1C[C@]2(C)[C@H]3CC[C@@H]4[C@H]5[C@H](C(=C)C)CC[C@]5(C(=O)O)CC[C@@]4(C)[C@]3(C)CC[C@H]2C(C)(C)[C@H]1O	-8.42% (active)
Cc1ccc(-c2nc(C#N)c(S(=O)(=O)N(C)CCO)o2)cc1	101%
FC(F)(F)c1ccc2c(Nc3cccc(C4CC(c5ccccc5)=NN4c4ccc(Cl)cc4)c3)ccnc2c1 (configuration not stated)	70%
COc1ccc2nc(-c3ccc(OC)c(OC)c3)cc(-c3nnc(SCC(=O)Nc4ccc(/C(C)=N\O)cc4)n3-c3ccccc3)c2c1	77.3%
